Results reported in PubChem BioAssay.
The source made the active and inactive calls. Unless noted, no rule for the calls is given here.

Key:
[1] = compounds binding Alexa647 anti-His antibody – biochemical, small-molecule microarray, 635 nm fluorescence, artefact control for SMM control protein annotation, primary screen (AID 1128); settings: higher = more signal;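 also: score merges feature fluorescence with signal-to-noise for each printed compound spot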
[2] = system: Human papillomavirus type 1a E7 protein (residues 1-88); test: HPV1a E7 small-molecule binders, primary screen, biochemical, small-molecule microarray, residues 1-88, 635 nm (AID 1129); settings: small-molecule microarray binding, fluorescence 635 nm; higher = more signal
[3] = biological target: Focal adhesion kinase 1 (Homo sapiens) (UniProt Q05397); test: PTK2 protein binding on printed compound slides – biochemical, small-molecule microarray, 635/667 nm fluorescence, BSA, DTT, primary screen (AID 1130); settings: 635 nm fluorescence, higher = more signal;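 also: composite of spot emission at 667 nm and signal to noise over triplicate slides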
[4] = system: Fibrinogen (Alexa647-labelled); test: Alexa647-fibrinogen binding to printed small molecules – biochemical, small-molecule microarray, 635/667 nm fluorescence, artefact control for SMM control-protein annotation, profiling panel (AID 1131); settings: fibrinogen-A647 binding fluorescence, higher = more signal;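 also: z-score merges 667 nm fluorescence with per-spot signal-to-noise over triplicate slides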
[5] = biological target: Follistatin (Homo sapiens) (UniProt P19883); test: FST protein binding to printed compounds – biochemical, small-molecule microarray, 635/667 nm fluorescence, primary screen (AID 1132); settings: 635 nm fluorescence, higher = more signal
[6] = biological target: Fibroblast growth factor 2 (Homo sapiens) (UniProt P09038); test: basic fibroblast growth factor binding to printed compounds – biochemical, small-molecule microarray, 635/667 nm fluorescence, primary screen (AID 1133); settings: FGF2, fluorescence 635/667, higher = more signal
[7] = JC-1 mitochondrial potential readout, lung cancer cells – cell-based, A549, JC-1 fluorescence, basal, 24 h, 100 nL, profiling panel (AID 1138); settings: higher = more signal;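 also: A549 lung adenocarcinoma cells under basal conditions with no added stimulus; test concentration not given here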
Lefty1 = Lefty1 protein binding to printed compounds – biochemical, small-molecule microarray, 635/667 nm fluorescence, primary screen (AID 1139); settings: fluorescence 635/667, higher = more signal
[8] = system: wheat germ agglutinin (Triticum aestivum), Alexa647-labelled; test: Alexa647-WGA lectin binding to printed small molecules – biochemical, small-molecule microarray, 635/667 nm fluorescence, artefact control for SMM control-protein annotation, profiling panel (AID 1140); settings: WGA-A647 binding, 635 nm fluorescence, higher = more signal;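 also: score merges 667 nm feature emission with signal to noise over triplicate slides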
[9] = biological target: Luciferin 4-monooxygenase (Photinus pyralis) (UniProt P08659); test: inhibition of purified Photinus pyralis luciferase – biochemical, luminescence, purified enzyme, 2006 set, primary screen (AID 1141); settings: purified firefly luciferase, SteadyGlo luminescence, 30 min; higher = more signal, called active from +8 up or from −8 down;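 also: cell-free assay with purified firefly luciferase at 100 ng per well in PBS; test concentration not given here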
[10] = system: Wnt5a (protein binding on small-molecule microarray); test: small molecules binding Wnt5a protein – biophysical, small-molecule microarray, 635/667 nm fluorescence, primary screen (AID 1142); settings: 635 nm fluorescence, higher = more signal;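 also: fluorescence read at 667 nm with signal to noise per printed feature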
[11] = ATP-based viability of Huh7 replicon cells – cell-based, CellTiter-Glo luminescence, basal, 48 h, cytotoxicity control for HCV replication inhibitor project, primary screen (AID 1143); settings: higher = more signal, called active from +8 up or from −8 down;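 also: Huh7 hepatoma cells carrying a hepatitis C replication reporter with no stimulus; test concentration not given here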
[12] = Pseudomonas biofilm growth suppression – PAO1 strain, BacTiter-Glo luminescence, LB-PBS, primary screen (AID 1144); settings: P. aeruginosa PAO1 biofilm, 12 h, higher = more signal
[13] = basal CRE-LacZ reporter activity in PC12 – cell-based, unstimulated, primary screen (AID 1145); settings: no forskolin, luminescence, 4.5 h, higher = more signal, called active from +8 up or from −8 down
[14] = forskolin-driven CRE-LacZ activity in PC12 – cell-based, CRE-LacZ reporter, forskolin-stimulated, primary screen (AID 1146); settings: luminescence, 4.5 h, higher = more signal, called active from +8 up or from −8 down;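 also: PC12 cells with 6xCRE LacZ reporter stimulated by forskolin 10 µM; beta-galactosidase reporter signal reflecting CREB driven transcription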
[15] = biological target: Streptavidin (Streptomyces avidinii) (UniProt P22629); test: compounds binding control protein streptavidin – biophysical, small-molecule microarray, 635/667 nm fluorescence, artefact control for SMM compound annotation, primary screen (AID 1147); settings: higher = more signal;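 also: signal reflects streptavidin binding to arrayed compounds as a control protein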
[16] = probe aInhba binding on compound microarray – biochemical, small-molecule microarray, 635/667 nm fluorescence, primary screen (AID 1148); settings: higher = more signal;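 also: score merges 667nm spot fluorescence with signal-to-noise for antibody binding to printed compounds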
Torsin-1A (Homo sapiens) [17] = biological target: Torsin-1A (Homo sapiens) (UniProt O14656); test: TOR1A wild-type binding on microarray – cell lysate, small-molecule microarray, lysate, 635/667 nm, primary screen (AID 1149); settings: COS7 hTOR1A-WT lysate, 635 nm fluorescence, higher = more signal
Torsin-1A (Homo sapiens) [18] = biological target: Torsin-1A (Homo sapiens) (UniProt O14656); test: torsin A mutant lysate binding on microarrays – cell lysate, small-molecule microarray, COS7 lysate, 635/667 nm fluorescence, primary screen (AID 1150); settings: COS7 hTOR1A mutant lysate, 635 nm fluorescence, higher = more signal;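 also: score pools 667 nm emission and signal to noise measuring lysate protein binding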
[19] = system: Sonic hedgehog protein (Shh); test: Sonic hedgehog microarray binding compounds – biochemical, small-molecule microarray, 635/667 nm fluorescence, primary screen (AID 1151); settings: 635 nm fluorescence, higher = more signal;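 also: Shh protein binding to compounds spotted on small-molecule microarray slides; score combines spot fluorescence intensity with signal-to-noise across triplicate slides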

Follistatin (Homo sapiens), sequence (P19883 whole entry, looked up): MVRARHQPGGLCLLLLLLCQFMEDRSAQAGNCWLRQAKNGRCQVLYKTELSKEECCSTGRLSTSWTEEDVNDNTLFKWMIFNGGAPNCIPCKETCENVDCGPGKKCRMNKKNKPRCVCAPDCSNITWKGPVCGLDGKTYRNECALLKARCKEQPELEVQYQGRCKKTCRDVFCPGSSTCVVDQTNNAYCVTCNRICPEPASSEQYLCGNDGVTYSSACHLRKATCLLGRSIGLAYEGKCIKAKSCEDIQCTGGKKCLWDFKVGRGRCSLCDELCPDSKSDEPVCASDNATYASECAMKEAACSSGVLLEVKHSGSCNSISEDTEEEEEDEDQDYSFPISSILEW
Focal adhesion kinase 1 (Homo sapiens), sequence (Q05397 whole entry, looked up): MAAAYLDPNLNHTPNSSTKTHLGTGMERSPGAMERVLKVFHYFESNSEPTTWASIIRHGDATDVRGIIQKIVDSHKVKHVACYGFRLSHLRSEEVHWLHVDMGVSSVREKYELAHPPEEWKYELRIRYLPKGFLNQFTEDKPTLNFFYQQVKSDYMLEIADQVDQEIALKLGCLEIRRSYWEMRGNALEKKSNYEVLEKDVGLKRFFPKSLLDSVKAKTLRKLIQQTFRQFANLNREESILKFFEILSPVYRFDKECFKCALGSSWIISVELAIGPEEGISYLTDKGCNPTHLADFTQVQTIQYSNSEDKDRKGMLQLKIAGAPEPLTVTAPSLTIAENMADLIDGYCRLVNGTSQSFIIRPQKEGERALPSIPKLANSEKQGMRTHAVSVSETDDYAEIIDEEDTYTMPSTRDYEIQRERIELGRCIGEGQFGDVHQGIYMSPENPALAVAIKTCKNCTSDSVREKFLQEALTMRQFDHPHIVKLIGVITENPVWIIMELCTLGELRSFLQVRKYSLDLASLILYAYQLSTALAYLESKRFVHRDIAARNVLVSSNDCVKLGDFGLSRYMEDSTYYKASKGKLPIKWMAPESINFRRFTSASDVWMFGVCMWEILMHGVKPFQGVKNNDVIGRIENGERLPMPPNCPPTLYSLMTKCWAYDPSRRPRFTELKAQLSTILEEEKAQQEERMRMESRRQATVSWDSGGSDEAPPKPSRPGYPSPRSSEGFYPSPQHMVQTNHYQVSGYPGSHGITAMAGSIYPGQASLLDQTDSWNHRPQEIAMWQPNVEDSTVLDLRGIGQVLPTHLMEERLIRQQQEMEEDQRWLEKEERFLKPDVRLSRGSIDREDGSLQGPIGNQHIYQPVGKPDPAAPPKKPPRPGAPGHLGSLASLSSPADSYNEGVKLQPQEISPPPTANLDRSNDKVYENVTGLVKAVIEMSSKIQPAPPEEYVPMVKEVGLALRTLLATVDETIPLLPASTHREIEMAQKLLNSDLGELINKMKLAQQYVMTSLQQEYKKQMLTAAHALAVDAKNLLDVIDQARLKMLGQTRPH
Torsin-1A (Homo sapiens), sequence (O14656 whole entry, looked up): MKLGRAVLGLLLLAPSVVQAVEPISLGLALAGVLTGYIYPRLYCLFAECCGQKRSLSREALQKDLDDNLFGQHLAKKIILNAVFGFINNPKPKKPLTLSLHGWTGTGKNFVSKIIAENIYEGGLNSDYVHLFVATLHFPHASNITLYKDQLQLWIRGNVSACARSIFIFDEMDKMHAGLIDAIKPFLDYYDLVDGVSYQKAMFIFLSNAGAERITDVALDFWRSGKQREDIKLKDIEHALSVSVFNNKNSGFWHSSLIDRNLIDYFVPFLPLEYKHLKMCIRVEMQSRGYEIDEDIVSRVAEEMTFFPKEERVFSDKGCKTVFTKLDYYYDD
Fibroblast growth factor 2 (Homo sapiens), sequence (P09038 whole entry, looked up): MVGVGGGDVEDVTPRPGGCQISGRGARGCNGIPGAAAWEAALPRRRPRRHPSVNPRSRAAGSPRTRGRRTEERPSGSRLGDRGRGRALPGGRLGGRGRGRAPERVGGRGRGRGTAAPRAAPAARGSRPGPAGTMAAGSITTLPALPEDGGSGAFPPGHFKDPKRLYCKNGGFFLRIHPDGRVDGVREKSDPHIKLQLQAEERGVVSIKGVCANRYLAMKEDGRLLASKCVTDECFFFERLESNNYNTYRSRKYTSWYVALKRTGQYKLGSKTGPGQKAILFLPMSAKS
Streptavidin (Streptomyces avidinii), sequence (P22629 whole entry, looked up): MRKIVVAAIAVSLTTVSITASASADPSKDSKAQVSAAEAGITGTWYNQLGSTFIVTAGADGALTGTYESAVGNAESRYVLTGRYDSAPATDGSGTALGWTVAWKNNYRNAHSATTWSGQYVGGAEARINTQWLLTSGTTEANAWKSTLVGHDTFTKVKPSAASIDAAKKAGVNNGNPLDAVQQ
Luciferin 4-monooxygenase (Photinus pyralis), sequence (P08659 whole entry, looked up): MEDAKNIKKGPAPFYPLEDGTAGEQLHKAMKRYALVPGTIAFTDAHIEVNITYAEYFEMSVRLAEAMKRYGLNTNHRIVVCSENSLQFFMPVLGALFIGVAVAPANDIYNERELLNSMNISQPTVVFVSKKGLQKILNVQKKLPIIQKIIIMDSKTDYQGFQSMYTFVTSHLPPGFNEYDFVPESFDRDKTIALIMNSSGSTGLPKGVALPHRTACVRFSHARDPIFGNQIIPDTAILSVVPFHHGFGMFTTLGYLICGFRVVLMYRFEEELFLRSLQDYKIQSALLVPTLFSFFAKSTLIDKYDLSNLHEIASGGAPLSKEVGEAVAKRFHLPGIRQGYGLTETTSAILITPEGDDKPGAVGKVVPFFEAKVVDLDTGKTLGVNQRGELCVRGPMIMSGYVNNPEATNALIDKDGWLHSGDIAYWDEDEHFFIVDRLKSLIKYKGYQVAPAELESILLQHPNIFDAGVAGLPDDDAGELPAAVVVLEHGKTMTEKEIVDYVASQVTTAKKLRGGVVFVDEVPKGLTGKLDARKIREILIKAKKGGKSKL

## O=C1OCC=C[C@H]2OC34C=CCN(c5ccc(Cl)cc5)C(=O)[C@H]3N(CCCCCO)C(=O)[C@@H]4[C@@H]12 (stereo not given in full)
[1]
  composite z-score: 3.93
[2]
  composite z-score: -0.434
[3]
  composite z-score: 0.0336
[4]
  composite z-score: -0.825
[5]
  composite z-score: -1.03
[6]
  composite z-score: -0.994
[7]
  z-score: 0.731
Lefty1
  composite z-score: -1.52
[8]
  composite z-score: -0.519
[9]
  z-score: -0.232 (inactive)
[10]
  composite z-score: -0.391
[11]
  z-score: -0.116 (inactive)
[12]
  z-score: 1.73 (inactive)
[13]
  z-score: 0.183 (inactive)
[14]
  z-score: 0.168 (inactive)
[15]
  composite z-score: -1.18
[16]
  composite z-score: -0.128
Torsin-1A (Homo sapiens) [17]
  composite z-score: 0.172
Torsin-1A (Homo sapiens) [18]
  composite z-score: 2.22
[19]
  composite z-score: -0.695

## NCCCCCCNC(=O)[C@@H]1C[C@@H]2C(=O)N3CCC[C@H]3C(=O)N2[C@@H]1c1ccc(O)cc1
[1]
  composite z-score: 0.508
[2]
  composite z-score: 1.18
[3]
  composite z-score: 0.439
[4]
  composite z-score: 0.578
[5]
  composite z-score: 1.41
[6]
  composite z-score: 1.29
[7]
  z-score: 0.37
Lefty1
  composite z-score: 1.25
[8]
  composite z-score: 0.636
[9]
  z-score: -0.284 (inactive)
[10]
  composite z-score: 0.236
[11]
  z-score: -0.118 (inactive)
[12]
  z-score: -0.515 (inactive)
[13]
  z-score: 0.826 (inactive)
[14]
  z-score: -0.615 (inactive)
[15]
  composite z-score: 1.01
[16]
  composite z-score: -0.323
Torsin-1A (Homo sapiens) [17]
  composite z-score: 0.592
Torsin-1A (Homo sapiens) [18]
  composite z-score: 0.513
[19]
  composite z-score: 2

## CCOC(=O)C[C@H]1[C@H](OC(=O)Cc2ccc3c(c2)OCO3)[C@@H](NC(=O)Cc2ccc(OC)cc2)c2cc(OCCCO)ccc2N1C(=O)c1ccccc1
[1]
  composite z-score: 0.0506
[2]
  composite z-score: 0.814
[3]
  composite z-score: 0.668
[4]
  composite z-score: 0.511
[5]
  composite z-score: 0.41
[6]
  composite z-score: 0.251
[7]
  z-score: 1.57
Lefty1
  composite z-score: 0.389
[8]
  composite z-score: 0.956
[9]
  z-score: -0.566 (inactive)
[10]
  composite z-score: 0.194
[11]
  z-score: -0.0801 (inactive)
[12]
  z-score: -0.112 (inactive)
[13]
  z-score: 0.222 (inactive)
[14]
  z-score: -0.377 (inactive)
[15]
  composite z-score: 0.421
[16]
  composite z-score: -0.103
Torsin-1A (Homo sapiens) [17]
  composite z-score: -0.334
Torsin-1A (Homo sapiens) [18]
  composite z-score: 0.426
[19]
  composite z-score: 0.528

## CC(=O)N1Cc2ccccc2C[C@]2(N=C(c3ccc(OCCCO)cc3)O[C@@H]2c2ccccc2)C1=O
[1]
  composite z-score: 2.62
[2]
  composite z-score: 1.2
[3]
  composite z-score: 0.552
[4]
  composite z-score: 0.654
[5]
  composite z-score: 0.743
[6]
  composite z-score: 1.2
[7]
  z-score: 0.638
Lefty1
  composite z-score: 0.036
[8]
  composite z-score: 0.956
[9]
  z-score: -2 (inactive)
[10]
  composite z-score: 0.865
[11]
  z-score: -3.38 (inactive)
[12]
  z-score: -0.497 (inactive)
[13]
  z-score: 1.13 (inactive)
[14]
  z-score: 2.08 (inactive)
[15]
  composite z-score: 0.253
[16]
  composite z-score: 0.12
Torsin-1A (Homo sapiens) [17]
  composite z-score: 0.611
Torsin-1A (Homo sapiens) [18]
  composite z-score: 0.297
[19]
  composite z-score: 1.18

## COc1ccc([Si](C)(C)[C@H]2[C@H](CCn3cc([C@H](O)c4ccccc4)nn3)O[C@@]3(C(=O)N(Cc4ccc(N5CCOC5=O)cc4)c4ccccc43)[C@@H]2C)cc1
[1]
  composite z-score: -0.194
[2]
  composite z-score: -0.993
[3]
  composite z-score: -0.775
[4]
  composite z-score: -0.231
[5]
  composite z-score: -0.988
[6]
  composite z-score: -0.785
[7]
  z-score: 1.26
Lefty1
  composite z-score: -0.919
[8]
  composite z-score: -0.0383
[9]
  z-score: -0.278 (inactive)
[10]
  composite z-score: -0.271
[11]
  z-score: -1.3 (inactive)
[12]
  z-score: -0.434 (inactive)
[13]
  z-score: 0.804 (inactive)
[14]
  z-score: -0.889 (inactive)
[15]
  composite z-score: -0.303
[16]
  composite z-score: -0.208
Torsin-1A (Homo sapiens) [17]
  composite z-score: -0.995
Torsin-1A (Homo sapiens) [18]
  composite z-score: -1.35
[19]
  composite z-score: -0.25
